# This is one part of a sample in which hits are shown more often than they occur.
# AMPAR-TARP mod = modulators of GluA2-stargazin AMPA receptor complexes, primary screen, cell-based, membrane potential dye | 3.5% of 40,000 active | calls only at 30 µM | Voltage-dependent calcium channel gamma-2 subunit (Mus musculus) + Glutamate receptor 2 … | HEK293 GluA2+stargazin, membrane potential dye (FDSS), glutamate EC50; hits were called plate by plate, in both directions;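 active = any of four per-well response measures lying three or more SD from its plate-wide compound average, in either direction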
# GIRK2 act = activators of NPY4-receptor-primed GIRK2 channels, summary, cell-based, HEK293, thallium flux | G protein-activated inward rectifier potassium channel 2 (Homo sapiens), P48051 | HEK293 GIRK2/NPY4 cells, thallium flux fluorescence | activation (% efficacy), % for hits at 37.5 µM | 34,000 tested, under 10 active | AID 1259324, 2017;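 active = primary screen hit, no activity in plain HEK293 cells, and in GIRK2-only cells above 5% efficacy rising with concentration; inactive = the rest, including fluorescent compounds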;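 also: efficacy is normalized control-subtracted fluorescence 15 s after thallium addition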
# Target sequence (P48051 whole entry, looked up): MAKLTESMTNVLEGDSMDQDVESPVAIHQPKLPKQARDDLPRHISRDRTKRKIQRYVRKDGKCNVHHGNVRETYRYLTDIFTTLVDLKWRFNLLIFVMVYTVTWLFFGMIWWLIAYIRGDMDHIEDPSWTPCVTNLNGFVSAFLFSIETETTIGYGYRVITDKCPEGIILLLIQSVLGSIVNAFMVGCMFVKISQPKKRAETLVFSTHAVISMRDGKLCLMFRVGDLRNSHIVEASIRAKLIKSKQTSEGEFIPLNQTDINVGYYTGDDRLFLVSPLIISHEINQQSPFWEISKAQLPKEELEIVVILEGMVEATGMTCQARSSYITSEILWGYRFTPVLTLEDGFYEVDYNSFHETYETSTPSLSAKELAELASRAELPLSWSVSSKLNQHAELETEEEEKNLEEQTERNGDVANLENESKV
# * = called active by the depositor; i = inactive; x = no result shown; + = active, no number; ! = not active in a repeat.
SMILES,AMPAR-TARP mod,GIRK2 act
COc1ccc(S(=O)(=O)N2CCCCC2CC(=O)NCCCc2ccccc2)cc1 (stereo not given),i,x
Cc1ccc(-c2nnc(NC(=O)c3ccc(S(=O)(=O)N4CCCCC4)cc3)o2)cc1C,i,i
Cc1cc(C)cc(-n2c(-c3ccccc3)cn3c4c(=O)n(CC(N)=O)c(=O)n(C)c4nc23)c1,i,x
CCOc1ccc(-n2nnnc2SC(C)C(=O)Nc2ccccc2C)cc1 (stereo not given),i,x
CCCCN(C1CCS(=O)(=O)C1)S(=O)(=O)c1ccc(Cl)c(Cl)c1 (stereo not given),i,x
COC(=O)c1ccccc1NC(=O)Cn1cc(-c2ccccc2)c(N2CCOCC2)n1,+,i
Cc1nc2c(c(=O)c3ccccc3n2C)c(=O)n1-c1ccccc1,i,x
CCOc1ccc2ccccc2c1C(=O)NCC(c1cccs1)N(C)C (stereo not given),+,i
O=C(Nc1ccc2c(c1)CN(S(=O)(=O)c1ccccc1)CC2)c1cnccn1,+,i
Cc1ccc(NCCNC(=O)c2cccs2)nn1,i,x
CCOc1ccc(-n2c(C)cn3c4c(=O)[nH]c(=O)n(C)c4nc23)cc1,i,x
COc1cc(/C=C/c2ccc3cccc(O)c3n2)cc(Br)c1O,+,x
CCOc1cc(C(=O)NCc2ccsc2)cc(OCC)c1OCC,i,i
CC(CCc1ccccc1)NC(=O)Cc1csc(Nc2ccccc2)n1 (stereo not given),+,i
Cc1ccc(NC(=O)c2ccc(=O)n(Cc3cccc([N+](=O)[O-])c3)c2)cc1C,i,i
N#Cc1ccccc1NC(=O)C(=O)NCC1CCN(Cc2ccsc2)CC1,i,i
COCCn1c(-c2ccc([N+](=O)[O-])cc2)nc2sc3ccccc3c(=O)c2c1=O,+,i
CCCN1C(=O)NC2(CCN(S(=O)(=O)c3ccc(NC(C)=O)cc3)CC2)C1=O,i,i
Cc1cc(=O)[nH]c(-n2nc(C)c(CCC(=O)Nc3ccc(F)c(Cl)c3)c2C)n1,i,i
Cc1ccc(C)c(Sc2cc(N3CCC(C(=O)NCC(C)C)CC3)ncn2)c1,i,i
COCCn1nnn(-c2ccc(NC(=O)NCc3ccc(F)cc3)cc2)c1=O,i,i
O=S(=O)(NCC(O)c1ccc(C(F)(F)F)cc1)c1ccc(Br)s1 (stereo not given),+,x
COc1cc(/C=C2\Oc3cc(OC(=O)c4c(OC)cccc4OC)ccc3C2=O)cc(OC)c1OC,i,x
CSc1ccccc1NC(=O)C(=O)NCC1CCN(Cc2ccccc2)CC1,i,i
Cc1c(Cl)cccc1NC(=O)C(=O)NCC(c1cccc2ccccc12)N1CCOCC1 (stereo not given),i,x
SMILES,AMPAR-TARP mod,GIRK2 act
O=C(COc1ccccc1F)NCCn1ncc2c(NCc3ccco3)ncnc21,i,x
CC1CN(C(=O)CSc2ccnc3c2c(=O)n(C)c(=O)n3C)CC(C)O1 (stereo not given),+,i
COc1ccc(S(=O)(=O)NCCCCN2CCOC(c3ccccc3)C2)cc1 (stereo not given),x,i
COc1ccc2sc(N(Cc3ccncc3)C(=O)c3ccccc3S(C)(=O)=O)nc2c1,i,i
S=c1nc2ccccc2c2[nH]c3ccccc3n12,i,i
CC1Cc2cc(-c3cc(CC(=O)Nc4ccccc4C(F)(F)F)no3)ccc2O1 (stereo not given),i,i
Clc1ccc(-c2noc(-c3ccc(CN4CCOCC4)cc3)n2)cc1,x,i
COc1ccc(S(=O)(=O)N2CCCCC2CC(=O)NCc2ccc(Cl)cc2)cc1 (stereo not given),i,x
COCCn1c(N)c(S(=O)(=O)c2ccc(Cl)cc2)c2nc3ccccc3nc21,i,i
Cc1cc(C)c(C(=O)NCCc2ccccc2)c(C)c1,+!,i
O=S(=O)(c1ccc(F)cc1)N1CCC(c2nnc(C3CC3)o2)CC1,i,i
COc1cc([N+](=O)[O-])cc2cc(C(=O)NC(C)c3ccccc3)c(=O)oc12 (stereo not given),i,i
O=C(Nc1nc2ccc([N+](=O)[O-])cc2s1)c1ccc(=O)n(Cc2ccccc2)c1,+,i
C=CCN1C(=O)SC(CC(=O)Nc2ccc(Br)cc2)C1=O (stereo not given),+,i
CCOC(=O)c1scc(-c2ccc(C)cc2)c1S(=O)(=O)Nc1ccc2c(c1)OCCO2,+,i
O=C(Nc1cccc(C(F)(F)F)c1)c1ccc(S(=O)(=O)NCc2cccs2)o1,+,i
COc1cccc(N2C(=O)CN(Cc3ccccc3)C3CS(=O)(=O)CC32)c1 (stereo not given),i,i
O=C(COc1ccccc1C1CC(c2cccs2)=NN1C(=O)c1ccccc1)N1CCCC1 (stereo not given),i,x
COc1ccc(S(=O)(=O)NCc2nnnn2-c2ccc(F)cc2)cc1,+,x
Cc1ccc(-n2nc3c(c2-n2cccc2)CN(C(=O)c2ccno2)C3)cc1C,i,i
O=C(C1CCCC1)N1CCc2ccc(NS(=O)(=O)c3cccc(Cl)c3)cc21,i,i
CCOc1cc(C(=O)NCC2COC3(CCCCC3)O2)cc(OCC)c1OCC (stereo not given),i,i
COc1ccccc1CNC(=O)CC1CCCCN1S(=O)(=O)c1ccc(C)cc1 (stereo not given),+,x
CC(=O)N1CCN(C(=O)CCc2csc(NC(=O)c3ccc[nH]c3=O)n2)CC1,i,i
O=C(Nc1c2c(nn1-c1cccc(Cl)c1)CS(=O)C2)C1CCCCC1 (stereo not given),+,i
SMILES,AMPAR-TARP mod,GIRK2 act
O=C(NCc1ccccc1)N1CCN(c2ccc3nnc(-c4ccco4)n3n2)CC1,+,i
O=C(Nc1nc2c(s1)CSc1ccccc1-2)c1cc2ccccc2o1,+,x
COc1cc(-c2nnc(NC(=O)CCCS(=O)(=O)c3ccccc3)o2)cc(OC)c1OC,i,i
O=C(c1ccc(Cl)c(S(=O)(=O)N2CCCCC2)c1)N1CCCc2ccccc21,i,x
COc1ccc(Cl)cc1NC(=O)NCC(O)Cc1ccccc1 (stereo not given),+,i
Cc1ccc2c(CC(=O)NCc3ccccn3)cc(=O)oc2c1,i,i
COc1ccc(S(=O)(=O)CCC(=O)N(CCN(C)C)c2nc3ccc([N+](=O)[O-])cc3s2)cc1,+,x
COc1cccc(C(CNC(=O)c2ccc(F)cc2)N2CCOCC2)c1 (stereo not given),i,i
Cn1cnc2cc(OC(=O)C(c3ccccc3)c3ccccc3)ccc21,i,i
CC(=O)Nc1sc2c(c1-c1nc3ccccc3s1)CCN(Cc1ccccc1)C2,i,x
Cn1cc(C(=O)N2CCCCCC2)cc(NC(=O)c2cc(Cl)ccc2Cl)c1=O,i,x
O=C(c1ccc2c(c1)OCCO2)N(CCCn1ccnc1)c1nc2c(F)cccc2s1,i,i
Cc1c(C)n2c3c(=O)n(CC(N)=O)c(=O)n(C)c3nc2n1CCCn1ccnc1,+,i
COCCn1c(=NC(=O)c2cc(C)no2)sc2cc(OC)ccc21,i,i
Cc1cc([N+](=O)[O-])ccc1NC(=O)C(=O)N1CCC(Cc2ccccc2)CC1,i,x
COCCNC(=O)CCc1csc(NC(=O)c2ccc[nH]c2=O)n1,+,i
CS(=O)(=O)N1CCCC(C(=O)N2CCN(c3ccccc3)CC2)C1 (stereo not given),i,i
